The campaign covered roughly 340,000 compounds. About 6,900 (2%) were called active. Rule as the data show it: active = inhibition above about 30%; inactive = below that, where a call was filed. For the sample, actives were picked, then their nearest neighbours and some compounds at random.

D(2) dopamine receptor (Homo sapiens), sequence (P14416 whole entry, looked up): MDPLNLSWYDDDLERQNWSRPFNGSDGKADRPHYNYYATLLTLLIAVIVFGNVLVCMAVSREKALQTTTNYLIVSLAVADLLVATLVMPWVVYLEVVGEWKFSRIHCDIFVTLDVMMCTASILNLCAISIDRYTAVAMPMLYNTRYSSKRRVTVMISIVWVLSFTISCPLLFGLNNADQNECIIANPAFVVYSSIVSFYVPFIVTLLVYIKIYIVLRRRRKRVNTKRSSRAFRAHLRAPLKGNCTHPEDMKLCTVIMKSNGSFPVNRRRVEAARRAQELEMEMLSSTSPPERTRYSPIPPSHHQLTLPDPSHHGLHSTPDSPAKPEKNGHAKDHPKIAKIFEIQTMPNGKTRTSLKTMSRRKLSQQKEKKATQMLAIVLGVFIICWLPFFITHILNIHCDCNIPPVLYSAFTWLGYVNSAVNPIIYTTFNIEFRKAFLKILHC

The target of the assay is D(2) dopamine receptor (Homo sapiens) (UniProt P14416). In words: HTS Assay for Allosteric Antagonists of the Human D2 Dopamine Receptor: Primary Screen for Antagonists. Also: 0% is about no effect. Conditions: HEK293 TREx D2 cells, calcium flux, dopamine EC80; at 10 µM; stronger effect = higher value. An excerpt:
NIH Chemical Genomics Center [NCGC] NIH Molecular Libraries Probe Centers Network [MLPCN] MLPCN Grant: NS064831-01 Assay Submitter (PI): David Sibley Dopamine receptors (DARs) are involved in the etiology and/or therapy of a number of neuropsychiatric and endocrine disorders. For instance, all receptor-based antiparkinsonian drugs work via stimulating the D2 DAR subtype whereas all FDA-approved antipsychotic agents are antagonists of this receptor. […] There are three different types of allosteric modulators that we are seeking, two of which will stimulate or augment receptor signaling, allosteric agonists and potentiators, while the third, allosteric antagonists, will attenuate receptor signaling. The present primary screening assay measures compound antagonism after an EC80 addition of dopamine by tracking calcium flux in a […], inducible Hek293 Trex D2 cell line.
Freshly passaged cells are plated in 1536 well black, clear bottom plates at a density of 4000 cells/well in 3 ul of complete media containing 1x tetracycline inducer. After an overnight incubation at 30 C in 5% CO2, cells are loaded with 2 ul of the no wash Calcium Assay Kit (ABD Bioquest) and incubated at room temperature for 30 to 90 minutes. Agonist read: A 10 cycle (1 second/cycle) baseline measurement is taken and then the FDSS online 1536 pintool delivers 23 nl of compound library (as well as dopamine controls) to the plate. The plate is measured for kinetically at 1 cycle/sec for 180 seconds. Following the 180 second read, 1 ul of an EC80 (negative modulation assay) is delivered by an onboard pipette head. Measurements are taken kinetically for an additional 180 seconds.
With `COC(=O)C1=C(c2cccc(OCc3ccccc3)c2)C[C@@H]2CC[C@H]1N2C(=O)NNCc1ccccc1`, the inhibition is -6.45% (inactive).
On to `Cc1ccccc1NC(=O)COC(=O)c1cc(C)n(C2CC2)c1C`, for which the inhibition was 6.13% (inactive).
Take `CCc1ccc(OCC(=O)N2CCN(CC(=O)Nc3ccccc3Cl)CC2)cc1`: the inhibition is -8.62% (inactive).
Regarding `COC(=O)C1=C(c2ccc(F)cc2OCc2ccccc2)C[C@@H]2CC[C@H]1N2C(=O)NCc1ccc(Cl)cc1`, the inhibition was -5.86% (inactive).
The figure for `COC(=O)C1=C(c2ccc(F)cc2OCc2ccccc2)C[C@@H]2CC[C@H]1N2C(=O)NCc1ccc(OC)c(OC)c1` is -1.84% (inactive); for `CN1CCC(OC(=O)c2cccc(F)c2)CC1` it is 8.08% (inactive).
As for `Cn1c(O)c(C(=Nc2ccc(F)cc2)c2ccccc2)c(=O)n(C)c1=O`, the inhibition was -2.27% (inactive).
Consider `Fc1ccc(N2CCN(Cc3ccc4c(c3)OCO4)CC2)cc1`, for which the inhibition is 65.6% (active).
For `Fc1cccc(F)c1CN1CCN(Cc2c(F)cccc2F)CC1`, the inhibition is -7.4% (inactive).
As for `COC(=O)C1=C(c2ccccc2OCc2ccccc2)C[C@@H]2CC[C@H]1N2C(=O)NCc1ccc(OC)cc1`, the inhibition was -2.56% (inactive).
Take `COC(=O)C1=C(c2ccc3ccccc3c2)C[C@@H]2CC[C@H]1N2C(=O)NCCO`: the inhibition is -12.6% (inactive).
As to `CCc1cccc2c(C#N)cn(CC(=O)N3CCOCC3)c12`, the inhibition is -4.1% (inactive).
In the case of `COC(=O)C1=C(c2ccc(Cl)c(C(F)(F)F)c2)C[C@@H]2CC[C@H]1N2C(=O)NC1CC1`, the inhibition is -0.929% (inactive).
As to `O=C(Cc1ccccc1[N+](=O)[O-])N1CCN(Cc2ccc3c(c2)OCO3)CC1`, the inhibition was -19.1% (inactive).
With `Cc1cc(=O)oc2c(C)c(OCC(=O)N3CCN(Cc4ccc5c(c4)OCO5)CC3)ccc12`, the inhibition is 3.54% (inactive).
To `NCC(O)c1ccc(O)cc1` (stereo not given) belongs 32.1% (active); to `COc1ccc(C(=O)C2CN(C)CC2C(=O)c2ccc(OC)cc2)cc1` (stereo not given), 4.54% (inactive).
Consider `Cc1ccc(C2CN(C)CC2C(=O)c2ccc(F)cc2)cc1` (stereo not given), for which the inhibition was 70% (active).
As to `O=C(O)CCn1cc(C=C2C(=O)NC(=S)NC2=O)c(-c2cccc(Br)c2)n1`, the inhibition is 18.3% (inactive).
Regarding `COC(=O)C1=C(c2ccc(F)cc2OCc2ccccc2)C[C@@H]2CC[C@H]1N2C(=O)NCc1ccc2[nH]ccc2c1`, the inhibition was 4.27% (inactive).
As for `COc1ccc(CNCCc2c[nH]c3ccccc23)cc1OC`, the inhibition was 22.9% (inactive).
As to `COc1ccccc1CN1CCN(C(=O)Cc2ccccc2)CC1`, the inhibition is -40.7% (inactive).
With `CN1CCC(N(C)Cc2cccnc2)CC1`, the inhibition was 11.8% (inactive).
`COC(=O)C1=C(c2ccc(Cl)c(C(F)(F)F)c2)C[C@@H]2CC[C@H]1N2C(=O)NC(C)C`: the inhibition was -9.37% (inactive).
Regarding `COC(=O)C1=C(c2ccc(-c3ccccc3)c(F)c2)C[C@@H]2CC[C@H]1N2C(=O)NCc1ccc(F)cc1`, the inhibition is -5.61% (inactive).
As to `CCOC(=O)C1(Cc2ccc(Cl)cc2)CCN(C(C)CCn2cccn2)CC1` (stereo not given), the inhibition is 77.6% (active).
With `c1cncc(CNCCc2c[nH]c3ccccc23)c1`, the inhibition is 33% (active).
To `CC(C)c1ccc(O)c(CN2CCN(c3ccccc3)CC2)c1` belongs -16.3% (inactive); to `COc1ccc(CN2CCN(c3ccccc3F)CC2)c(OC)c1`, 76.4% (active).
`CCOC(=O)C1(CCc2ccccc2)CCN(Cc2ccco2)CC1`: the inhibition was 1.26% (inactive).
The figure for `Oc1cc2c(cc1CN1CCN(c3ccccc3)CC1)OCO2` is 108% (active).
As to `COC(=O)C1=C(c2cccc(OCc3ccccc3)c2)C[C@@H]2CC[C@H]1N2C(=O)NCc1ccc(Br)cc1`, the inhibition was -11.9% (inactive).
Turning to `CCN1CCN(Cc2cc(OC)c3c(c2)OCO3)CC1`, the inhibition is -21.1% (inactive).
To `C[C@]12CC[C@H](O)C[C@H]1CC[C@@H]1C2CC[C@]2(C)[C@@H](C3=CC(=O)OC3)[C@@H](O)C[C@]12O` (stereo not given in full) belongs 8.92% (inactive); to `c1cncc(CNC2=NCCC2)c1`, -1.77% (inactive).

In general, inhibition refers to the relative decrease from the control value, in per cent.

Source of the values: PubChem BioAssay AID485344 (National Center for Advancing Translational Sciences (NCATS), 2010).
